Among all 290,000 compounds or so, about 27,000 (9.3%) were called active. No stated cut-off is given here; in the data, active means inhibition mostly above about 28% (no sharp cut-off); inactive means mostly below about 43%. This excerpt belongs to a sample that is enriched for actives.

The term inhibition denotes the change of the read-out against control, counted positive when it falls.

This test in a line: A qHTS for Small Molecule Inhibitors of Shiga Toxin. Further: 0% is about no effect. As to conditions: Vero cells, Shiga toxin protein synthesis inhibition reporter; at 38.7 µM, stronger effect = higher value.
As to `CN(C(=O)C1CCN(c2ncnc3c2nc2n3CCCCC2)CC1)C1CCCCC1`, the inhibition is -2.24% (inactive). In the case of `COc1ccc(CCNC(=O)CN2C(=O)CCSc3ccccc32)c(OC)c1`, the inhibition was -7.21% (inactive). The same measure for `CCOC(=O)c1cccc(NS(=O)(=O)c2c(C(=O)N3CCCCCC3)c(C)n(C)c2C)c1`: -9.67% (inactive). The same measure for `Nc1nnc(SCn2nnc3ccccc3c2=O)s1`: 46.5% (active). The same measure for `CCn1cc(C(=O)N[C@@H](C)C(=O)NCCO)c(=O)c2cc3c(cc21)OCO3`: -6.09% (inactive); for `CS(=O)(=O)c1ccc2nc(NC(=O)C3C4C=CC(C4)C3C(=O)O)sc2c1` (configuration not stated): 14.8% (inactive); for `S=C(NCCc1ccccc1)NCc1ccccc1Cl`: 18.4% (inactive). Take `Cc1ccc(NC(=O)CN(C)C(=O)c2ccc(Br)o2)cc1`: the inhibition was 24.8% (inactive). For `CC(C)c1ccc(/C=C2\NC(=O)NC2=O)cc1`, the inhibition was 38.8% (inactive). As to `O=C(CSC(=S)N1CCCCC1)c1c(F)cccc1F`, the inhibition was 61.7% (active).

As for `C=CCN1C(=O)C2(OCCCO2)c2cccc(Cl)c21`, the inhibition was -3.46% (inactive). To `CCOC(=O)c1ccccc1NS(=O)(=O)c1c(C)nc2sccn2c1=O` belongs -9.62% (inactive); to `CCOC(=O)c1c(C)nc(-c2ccccc2)nc1NC(=O)C(C)C`, 38.3% (active); to `COc1ccc(C)cc1NC(=O)c1ccc(-c2ccc(C(C)=O)cc2)o1`, -2.76% (inactive). To `COc1ccccc1N1CCN(C(=O)c2c(-c3c(Cl)cccc3Cl)noc2C)CC1` belongs -7.02% (inactive); to `CCn1c(SCC(=O)NC2CC2)nnc1-c1ccccc1OC`, -5.24% (inactive). The same measure for `Cc1oc2cc3oc(=O)ccc3cc2c1C`: 40.7% (active); for `CSc1ccccc1NC(=O)CN(C)CC(=O)Nc1cccc(Br)c1`: -0.946% (inactive); for `O=C(Nc1ccc(-c2nnc(-c3ccccc3)o2)cc1)C1CCCO1` (configuration not stated): 93.5% (active). Regarding `COC(=O)c1ccc(NC(=O)CSc2nncn2-c2cccnc2)cc1`, the inhibition was 29.9% (inactive).

As to `O=C(c1ccc2ccccc2n1)N1CCN(c2ccccc2Cl)CC1`, the inhibition is 62.1% (active). To `O=C(Nc1ccccc1)C1CCN(C(=O)c2ccc(Br)cc2)CC1` belongs 6.29% (inactive). The same measure for `Cc1ccc(N/C=C/C(=O)c2ccccc2)cc1C`: 17.5% (inactive). As to `COc1ccc(NC(=O)C2C3CCC(O3)C2C(=O)O)cc1OC` (configuration not stated), the inhibition was -5.78% (inactive). For the molecule `CCc1ccccc1NC(=O)[C@@H]1CCC(=O)N1C1OC(=O)c2c1ccc(OC)c2OC` (some centres not stated), the inhibition was -2.37% (inactive). The same measure for `CSc1nnc(-c2ccc(C(F)(F)F)cn2)o1`: 47.1% (active); for `Cc1ccccc1CSc1nnc(Cn2c(=O)sc3ccccc32)n1C`: -3.34% (inactive); for `CSc1ncccc1C(=O)Nc1ccc(C)cn1`: 34% (inactive).

`C[N+](C)(C)CCNC(=O)c1cc[n+](Cc2ccccc2)c(/C=N/O)c1`: the inhibition is -12.2% (inactive). Take `Cc1ccc2cc(C)c(N3CCN(c4ccc(F)cc4)CC3)nc2c1`: the inhibition was 27.6% (inactive). Consider `CCOC(=O)c1sc(NC(=O)CSc2nc(O)c(Cc3ccccc3)c(=O)[nH]2)nc1C`, for which the inhibition is 107% (inactive). To `O=C(NCc1ccco1)/C(=C\c1cccc([N+](=O)[O-])c1)NC(=O)c1ccco1` belongs 2.57% (inactive); to `COc1ccc(CCN(C(=O)COc2ccccc2)c2nc(-c3ccccc3)cs2)cc1OC`, -8.73% (inactive); to `COc1ccc2c(CC(=O)N3CCc4cc(OC)c(OC)cc4C3)coc2c1`, -3.55% (inactive).

Take `COc1cccc(CSc2nc3nc(C)cc(C)n3n2)c1`: the inhibition is -3.55% (inactive). To `CC(=O)O[C@H]1c2ccccc2-c2ccccc2[C@@H]1OC(C)=O` belongs -4.45% (inactive).

In the case of `Cc1cc(C)nc(NC(=O)/C=C/c2ccc(Cl)cc2)n1`, the inhibition was 41.9% (inactive). The same measure for `CCCCNC(=O)C1CCC(=O)N1CCc1ccccc1` (configuration not stated): 2.74% (inactive); for `COc1cc(CCC(=O)OCC(=O)Nc2cccc(S(N)(=O)=O)c2)cc(OC)c1OC`: -3.91% (inactive); for `O=C(CN1C(=O)COc2ccc(Cl)cc21)Nc1ccc(N2CCOCC2)cc1`: -16.6% (inactive). The same measure for `COc1ccc(C(=O)COC(=O)Cn2cnc3c2c(=O)n(C)c(=O)n3C)c(OC)c1`: -5.14% (inactive); for `NC(=O)Nc1ccccc1C(=O)NCCc1ccccc1`: 83.7% (active).

As to `O=C(NC1CC1)C(Cc1ccccc1)NS(=O)(=O)c1ccccc1F` (configuration not stated), the inhibition was -4.61% (inactive). To `O=C(CN(C(=O)CNC(=O)c1cccs1)c1cccc(F)c1)NC1CCCCC1` belongs -5.58% (inactive). To `CN(C)S(=O)(=O)c1cccc(NC(=O)Cc2ccsc2)c1` belongs -2.02% (inactive); to `Oc1oc(-c2ccccc2Br)nc1/C=N/c1ccccn1`, 102% (active). For the molecule `CCNS(=O)(=O)c1ccc(NC(=O)Nc2cccc(OC)c2)cc1`, the inhibition is -33.1% (inactive).

Consider `COc1ccc(C2=NOC3(CC(=O)N(c4ccc(C)cc4)C3=O)C2)cc1` (configuration not stated), for which the inhibition is 36.5% (inactive). To `Cc1cc(N)n2nc(-c3ccc(C(C)(C)C)cc3)cc2n1` belongs 88.7% (active).

Turning to `CC(C)c1ccc(-c2noc(C3CCCN(S(C)(=O)=O)C3)n2)cc1` (configuration not stated), the inhibition was 64.2% (active). For `COc1ccc(C(C)NC(=S)NC2CCCCC2)cc1OC` (configuration not stated), the inhibition is -35.1% (inactive). To `O=C(COC(=O)c1ccc(Oc2ccccc2)cc1)Nc1nnc(-c2ccccc2)o1` belongs 6.93% (inactive).

Regarding `Cc1nc(C)c(C(=O)Nc2cccc(C)c2C)o1`, the inhibition was -7.98% (inactive). For `Cc1cc(C)cc(NC(=O)CCN2C(=O)c3ccccc3C2=O)c1`, the inhibition was -3.25% (inactive). To `COc1cc(Cl)c(C)cc1NC(=O)CN1CCCCCC1` belongs 14.2% (inactive); to `O=C(CCc1ccccc1)NNC(=O)c1ccc(Br)cc1`, 34.5% (inactive). As to `Oc1ccc(-c2[nH]ncc2-c2nc3ccccc3s2)c(O)c1`, the inhibition was 13.6% (inactive). To `CC1CCc2c(sc3nc4n(c(=O)c23)CCS4)C1` (configuration not stated) belongs 33.9% (inactive). In the case of `COc1ccc(NC(=O)CCN2C(=O)/C(=C/c3ccc4c(c3)OCO4)SC2=S)cc1`, the inhibition is -2.97% (inactive). The same measure for `CCC(CC)c1nnc(NC(=O)/C=C/c2ccco2)s1`: 20% (inactive); for `COCc1nnc(NC(=O)c2ccc3c(c2)OCO3)s1`: 59.3% (active). To `O=C(O)CCCn1cc(NC(=O)COc2cccc(Cl)c2)cn1` belongs 12.7% (inactive). In the case of `CCOC(=O)c1ccccc1CN1C(=O)c2ccccc2S1(=O)=O`, the inhibition was -3.65% (inactive). The same measure for `CCc1cc(C(=O)c2ccc(OC)cc2)c(NC(=O)CN2CCN(C)CC2)s1`: -6.04% (inactive); for `Cc1ccc2cc(C#N)c(SCC(=O)NCC3CCCO3)nc2c1C` (configuration not stated): -7.12% (inactive); for `CCOC(=O)/C(C#N)=C/c1ccc(OCC(=O)Nc2ccccc2)c(OC)c1`: 70.9% (active). To `COc1ccc2c(c1)C(=C(C#N)C#N)C(=O)N2CCc1ccccc1` belongs 6.44% (inactive); to `CCN1CCN(C(=O)CSc2ccc(C)cc2)CC1`, 52.4% (inactive). To `COc1ccc(CNC(=O)CCN2C(=O)c3ccccc3C2=O)cc1` belongs 4.69% (inactive); to `Cc1cc(C)nc(NS(=O)(=O)c2ccc(N3C(=O)C4CCCCC4C3=O)cc2)n1` (configuration not stated), -4.6% (inactive). For the molecule `CCOC(=O)c1cccc(NC(=O)CCc2nnc3ccc(N4CCOCC4)nn23)c1`, the inhibition was -1.45% (inactive). The same measure for `COc1ccc(N2CCN(C(C)=C3C(=O)c4ccccc4C3=O)CC2)cc1`: 66.2% (active); for `Cc1ccc(-c2noc(CSc3nnc(-c4ccncc4)n3-c3ccc(F)cc3)n2)cc1`: -6.83% (inactive).

For `Cc1ccc(CS(=O)(=O)c2ncc(Cl)c(C(=O)Nc3nnc(C)s3)n2)cc1`, the inhibition was 116% (active). `COc1ccc(NC(=O)CCn2ccnc2)c(OC)c1`: the inhibition was -6.3% (inactive). To `O=C(NNC(=S)Nc1ccc(F)cc1)[C@H]1C[C@@H]1c1ccccc1` belongs -8.83% (inactive). As to `Cc1ccc(-n2c(-c3ccc(Cl)cc3)n[nH]c2=S)cc1`, the inhibition is 4% (inactive). The same measure for `CSCCC(NS(=O)(=O)c1ccccc1F)C(=O)N1CC=C(c2ccccc2)CC1` (configuration not stated): -9.3% (inactive); for `COc1ccc(/C=C(\C#N)c2c[nH]c3ccccc23)cc1`: 68% (active). To `C[C@H](NC(=O)C1CCN(S(=O)(=O)c2ccccc2)CC1)C(=O)NCc1ccccc1` belongs -3.31% (inactive). The same measure for `COc1ccc(CNC(=O)c2nnn(CC(=O)Nc3cc(C)cc(C)c3)c2N)cc1`: -9.11% (inactive); for `Cc1cc(C)cc(NC(=O)C2CCCN(S(=O)(=O)c3ccc4[nH]c(=O)ccc4c3)C2)c1` (configuration not stated): 14.1% (inactive); for `Cc1cc(-c2nnc(SCC(=O)Nc3ccc(S(N)(=O)=O)cc3)n2N)n[nH]1`: -4.71% (inactive).

With `Cc1ccc(S(=O)(=O)Nc2nc(C)cc(N/N=C/c3ccc(O)cc3)n2)cc1`, the inhibition was 9.39% (inactive). As to `CCC(CC)C(=O)Nc1c2c(nn1-c1ccc(C)cc1)CS(=O)(=O)C2`, the inhibition is -8.79% (inactive). `COC(=O)c1ccc(/C=C2/C(=O)Oc3ccccc32)cc1`: the inhibition is -14% (inactive).

With `CCCCN(C)CCNC(=O)C1CCCN(S(=O)(=O)c2cccc3nsnc23)C1` (configuration not stated), the inhibition is -5.4% (inactive). In the case of `Cc1ccc(C(=O)N2CCC(n3nccc3NC(=O)Nc3cccc(F)c3)CC2)cn1`, the inhibition is -8.38% (inactive).

In the case of `COc1ccc(CCNC(=O)CN2C(=O)COc3ccc(S(=O)(=O)N4CCCC4)cc32)cc1OC`, the inhibition is 22.2% (inactive). As to `CC(C)(CNC(=O)Cc1ccc(Cl)cc1Cl)N1CCOCC1`, the inhibition was 2.65% (inactive). To `O=S(=O)(c1ccc(Cl)s1)N1CCC2(CC1)OCCO2` belongs 6.74% (inactive); to `Nc1nonc1-n1nnc(C(=O)N/N=C/C2CCCCC2)c1-c1ccccc1`, -3.16% (inactive).

The record behind these values is PubChem BioAssay AID2315 (National Center for Advancing Translational Sciences (NCATS), 2010).
